# Results published in publication PMC7862700, “An all-to-all approach to the identification of sequence-specific readers for epigenetic DNA modifications on cytosine”.
# Columns and labels:
# Experiment in all cases: DAPPL (digital affinity profiling via proximity ligation, sequencing); 10 mM Tris-HCl pH 7.5, 50 mM NaCl, 1 mM DTT, 4% glycerol, room temperature, 30 min; GST-TFs on glutathione beads, 16-mer random dsDNA library, 0.1% formaldehyde crosslink after washing; high values mean tight binding
# [1] = molecular target: T1, FLI1 (Homo sapiens, UniProt Q01543 1-452); conditions: protein: recombinant; tags: N-terminal GST; dsDNA, one strand shown
# T1 sequence: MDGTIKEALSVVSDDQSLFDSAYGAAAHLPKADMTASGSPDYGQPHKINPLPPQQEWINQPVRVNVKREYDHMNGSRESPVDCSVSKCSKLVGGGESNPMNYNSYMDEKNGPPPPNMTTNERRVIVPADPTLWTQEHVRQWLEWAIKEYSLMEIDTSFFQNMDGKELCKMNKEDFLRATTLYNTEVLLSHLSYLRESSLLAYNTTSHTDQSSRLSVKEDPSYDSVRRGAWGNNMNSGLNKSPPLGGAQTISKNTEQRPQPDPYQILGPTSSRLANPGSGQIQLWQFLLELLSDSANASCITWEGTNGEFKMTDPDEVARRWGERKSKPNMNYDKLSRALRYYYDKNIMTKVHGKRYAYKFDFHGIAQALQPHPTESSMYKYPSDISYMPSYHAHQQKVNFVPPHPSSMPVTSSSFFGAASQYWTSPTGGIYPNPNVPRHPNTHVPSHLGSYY
# Method in brief: (§1)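 Beads coated with glutathione captured GST-fused human transcription factors that had been expressed in yeast, and the factors were then given DNA barcodes and pooled with a tag-only sample. The pools were incubated with 200 nmole of a random double-stranded 16-mer DNA library in Tris/NaCl/DTT/glycerol buffer for 30 min at room temperature, washed, crosslinked with 0.1% formaldehyde and proximity-ligated with BsaI/T4 ligase at 37 °C for 1 h. PCR amplification and Illumina NextSeq500 sequencing came last. Binding signal is each hexamer's read frequency for a factor divided by its frequency for the tag-only sample.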
# [2] = molecular target: T2, ELK1 (Homo sapiens, UniProt P19419 1-428); conditions: protein: recombinant; tags: N-terminal GST; dsDNA, one strand shown
# T2 sequence: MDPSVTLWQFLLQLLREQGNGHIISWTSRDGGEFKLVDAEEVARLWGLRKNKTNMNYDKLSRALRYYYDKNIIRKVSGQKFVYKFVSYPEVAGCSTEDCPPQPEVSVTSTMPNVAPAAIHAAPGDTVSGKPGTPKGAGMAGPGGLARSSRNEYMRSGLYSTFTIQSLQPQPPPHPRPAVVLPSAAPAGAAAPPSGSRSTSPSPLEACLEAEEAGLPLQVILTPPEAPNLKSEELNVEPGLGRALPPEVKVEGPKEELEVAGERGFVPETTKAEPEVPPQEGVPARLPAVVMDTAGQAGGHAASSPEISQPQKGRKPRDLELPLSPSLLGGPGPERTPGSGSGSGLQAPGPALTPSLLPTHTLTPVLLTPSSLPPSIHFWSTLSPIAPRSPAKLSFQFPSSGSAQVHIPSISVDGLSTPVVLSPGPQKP
# Method in brief: as §1
# [3] = molecular target: T3, GABPA (Homo sapiens, UniProt Q06546 1-454); conditions: protein: recombinant; tags: N-terminal GST; dsDNA, one strand shown
# T3 sequence: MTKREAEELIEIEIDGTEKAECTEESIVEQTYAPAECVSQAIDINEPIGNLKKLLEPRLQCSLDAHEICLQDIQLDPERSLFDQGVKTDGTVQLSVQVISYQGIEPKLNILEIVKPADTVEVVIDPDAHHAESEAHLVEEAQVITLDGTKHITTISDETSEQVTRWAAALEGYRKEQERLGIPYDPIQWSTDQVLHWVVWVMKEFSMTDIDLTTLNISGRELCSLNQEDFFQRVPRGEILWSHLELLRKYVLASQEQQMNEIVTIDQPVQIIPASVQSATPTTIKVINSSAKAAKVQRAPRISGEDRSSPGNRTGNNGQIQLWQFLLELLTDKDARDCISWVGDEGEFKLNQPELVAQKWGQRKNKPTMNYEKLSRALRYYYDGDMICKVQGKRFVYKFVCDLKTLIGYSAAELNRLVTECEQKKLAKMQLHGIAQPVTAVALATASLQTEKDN
# Method in brief: as §1
# [4] = molecular target: T4, ERG (Homo sapiens, UniProt P11308 1-479); conditions: protein: recombinant; tags: N-terminal GST; dsDNA, one strand shown
# T4 sequence: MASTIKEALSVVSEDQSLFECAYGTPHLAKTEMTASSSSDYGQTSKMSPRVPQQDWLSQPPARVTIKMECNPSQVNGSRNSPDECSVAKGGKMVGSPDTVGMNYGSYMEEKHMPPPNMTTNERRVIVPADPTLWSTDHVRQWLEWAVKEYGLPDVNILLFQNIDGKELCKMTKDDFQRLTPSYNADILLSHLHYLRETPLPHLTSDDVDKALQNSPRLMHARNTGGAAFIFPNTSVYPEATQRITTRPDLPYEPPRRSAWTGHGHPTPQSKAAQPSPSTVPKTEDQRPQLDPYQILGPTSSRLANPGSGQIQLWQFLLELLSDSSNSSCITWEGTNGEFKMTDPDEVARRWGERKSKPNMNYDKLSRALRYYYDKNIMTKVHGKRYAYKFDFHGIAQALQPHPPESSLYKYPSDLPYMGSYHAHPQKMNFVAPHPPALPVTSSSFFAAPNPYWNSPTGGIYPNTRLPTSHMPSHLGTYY
# Method in brief: as §1
# [5] = molecular target: ELF1 (Homo sapiens, UniProt P32519 1-619); conditions: protein: recombinant; tags: N-terminal GST; dsDNA, one strand shown
# Chain of ELF1 (P32519 whole entry): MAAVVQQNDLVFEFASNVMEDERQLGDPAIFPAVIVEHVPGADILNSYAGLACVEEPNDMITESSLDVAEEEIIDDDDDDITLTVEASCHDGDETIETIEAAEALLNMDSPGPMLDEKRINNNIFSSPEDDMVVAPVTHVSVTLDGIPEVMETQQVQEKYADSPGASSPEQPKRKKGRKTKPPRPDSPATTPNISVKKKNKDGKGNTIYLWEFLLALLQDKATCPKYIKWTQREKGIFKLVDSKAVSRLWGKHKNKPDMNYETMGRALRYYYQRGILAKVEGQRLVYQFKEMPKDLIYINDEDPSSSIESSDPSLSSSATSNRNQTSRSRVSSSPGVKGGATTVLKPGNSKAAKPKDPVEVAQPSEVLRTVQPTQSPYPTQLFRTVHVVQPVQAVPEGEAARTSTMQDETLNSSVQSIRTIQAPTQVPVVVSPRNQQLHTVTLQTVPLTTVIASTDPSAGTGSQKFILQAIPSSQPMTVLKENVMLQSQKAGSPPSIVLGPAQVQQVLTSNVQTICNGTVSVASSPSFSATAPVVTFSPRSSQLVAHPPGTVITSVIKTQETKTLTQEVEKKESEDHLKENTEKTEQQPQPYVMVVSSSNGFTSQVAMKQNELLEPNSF
# Method in brief: as §1
# [6] = molecular target: T5, EHF (Homo sapiens, UniProt Q9NZC4 1-300); conditions: protein: recombinant; tags: N-terminal GST; dsDNA, one strand shown
# T5 sequence: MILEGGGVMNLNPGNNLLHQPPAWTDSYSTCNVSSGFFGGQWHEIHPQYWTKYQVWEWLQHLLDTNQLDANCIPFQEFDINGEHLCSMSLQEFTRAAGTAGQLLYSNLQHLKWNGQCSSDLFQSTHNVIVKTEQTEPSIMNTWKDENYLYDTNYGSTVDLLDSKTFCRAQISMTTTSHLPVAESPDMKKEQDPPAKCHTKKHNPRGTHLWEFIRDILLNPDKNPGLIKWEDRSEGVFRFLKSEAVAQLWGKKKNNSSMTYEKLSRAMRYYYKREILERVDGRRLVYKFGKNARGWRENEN
# Method in brief: as §1
# [7] = molecular target: SPI1 (Homo sapiens, UniProt P17947 1-270); conditions: protein: recombinant; tags: N-terminal GST; dsDNA, one strand shown
# Method in brief: as §1
# [8] = molecular target: SPIB (Homo sapiens, UniProt Q01892 1-262); conditions: protein: recombinant; tags: N-terminal GST; dsDNA, one strand shown
# Chain of SPIB (Q01892 whole entry): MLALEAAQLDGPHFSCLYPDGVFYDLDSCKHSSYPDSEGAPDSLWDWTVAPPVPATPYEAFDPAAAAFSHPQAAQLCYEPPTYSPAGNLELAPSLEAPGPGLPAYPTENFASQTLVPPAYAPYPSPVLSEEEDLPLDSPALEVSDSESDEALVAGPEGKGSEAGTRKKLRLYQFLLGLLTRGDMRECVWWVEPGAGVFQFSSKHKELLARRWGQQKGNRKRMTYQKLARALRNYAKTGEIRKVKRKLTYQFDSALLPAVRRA
# Method in brief: as §1
# [9] = molecular target: T6, ELK3 (Homo sapiens, UniProt P41970 1-407); conditions: protein: recombinant; tags: N-terminal GST; dsDNA, one strand shown
# T6 sequence: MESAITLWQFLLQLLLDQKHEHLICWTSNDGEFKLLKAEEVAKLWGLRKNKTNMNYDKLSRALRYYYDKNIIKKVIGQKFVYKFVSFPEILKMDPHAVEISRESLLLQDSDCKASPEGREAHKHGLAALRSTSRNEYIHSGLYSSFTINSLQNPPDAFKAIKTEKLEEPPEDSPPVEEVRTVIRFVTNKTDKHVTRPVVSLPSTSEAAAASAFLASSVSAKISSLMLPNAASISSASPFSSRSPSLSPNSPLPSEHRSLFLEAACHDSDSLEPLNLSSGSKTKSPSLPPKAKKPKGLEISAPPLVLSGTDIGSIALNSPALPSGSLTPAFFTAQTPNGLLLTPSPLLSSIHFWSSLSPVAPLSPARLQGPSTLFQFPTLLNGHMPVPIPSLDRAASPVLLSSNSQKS
# Method in brief: as §1
# [10] = molecular target: T7, FEV (Homo sapiens, UniProt Q99581 1-238); conditions: protein: recombinant; tags: N-terminal GST; dsDNA, one strand shown
# T7 sequence: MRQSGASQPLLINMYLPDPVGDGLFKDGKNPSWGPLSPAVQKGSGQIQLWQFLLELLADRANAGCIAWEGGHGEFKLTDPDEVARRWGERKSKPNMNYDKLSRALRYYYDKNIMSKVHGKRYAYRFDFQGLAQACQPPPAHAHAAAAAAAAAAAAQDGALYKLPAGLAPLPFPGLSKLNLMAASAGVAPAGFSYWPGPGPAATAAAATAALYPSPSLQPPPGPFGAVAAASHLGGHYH
# Method in brief: as §1
# [11] = molecular target: ETV5 (Homo sapiens, UniProt P41161 1-510); conditions: protein: recombinant; tags: N-terminal GST; dsDNA, one strand shown
# Chain of ETV5 (P41161 whole entry): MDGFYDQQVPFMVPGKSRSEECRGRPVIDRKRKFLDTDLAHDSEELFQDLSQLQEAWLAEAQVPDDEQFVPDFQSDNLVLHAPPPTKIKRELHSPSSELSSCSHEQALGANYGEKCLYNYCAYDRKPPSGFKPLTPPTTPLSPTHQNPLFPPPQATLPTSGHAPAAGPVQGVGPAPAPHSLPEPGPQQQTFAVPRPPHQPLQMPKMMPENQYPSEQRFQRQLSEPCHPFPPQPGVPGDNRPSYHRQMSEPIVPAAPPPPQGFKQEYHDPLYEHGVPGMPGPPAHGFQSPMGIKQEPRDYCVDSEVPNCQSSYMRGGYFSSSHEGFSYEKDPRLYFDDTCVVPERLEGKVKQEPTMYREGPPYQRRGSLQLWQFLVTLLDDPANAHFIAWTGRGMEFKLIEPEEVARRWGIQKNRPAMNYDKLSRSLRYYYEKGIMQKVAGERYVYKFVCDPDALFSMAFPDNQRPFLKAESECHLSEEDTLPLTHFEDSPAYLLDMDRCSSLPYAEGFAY
# Method in brief: as §1
# [12] = molecular target: HSF1 (Homo sapiens, UniProt Q00613 1-529); conditions: protein: recombinant; tags: N-terminal GST; chain copies: 3; dsDNA, one strand shown
# Chain of HSF1 (Q00613 whole entry): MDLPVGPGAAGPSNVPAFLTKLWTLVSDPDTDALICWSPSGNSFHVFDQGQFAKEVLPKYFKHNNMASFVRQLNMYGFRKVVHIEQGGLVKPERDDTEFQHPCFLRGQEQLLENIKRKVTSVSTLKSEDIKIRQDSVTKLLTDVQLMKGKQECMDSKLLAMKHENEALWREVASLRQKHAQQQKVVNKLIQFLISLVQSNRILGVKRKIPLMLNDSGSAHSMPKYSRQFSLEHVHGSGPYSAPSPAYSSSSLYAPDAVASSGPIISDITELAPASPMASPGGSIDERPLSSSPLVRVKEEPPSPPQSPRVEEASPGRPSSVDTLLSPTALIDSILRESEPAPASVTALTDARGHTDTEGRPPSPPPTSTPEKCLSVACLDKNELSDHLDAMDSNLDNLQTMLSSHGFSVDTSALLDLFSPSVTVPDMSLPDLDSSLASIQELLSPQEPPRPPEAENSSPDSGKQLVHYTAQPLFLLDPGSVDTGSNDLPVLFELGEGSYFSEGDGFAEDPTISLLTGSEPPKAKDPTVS
# Method in brief: as §1
# [13] = molecular target: T8, SPIC (Homo sapiens, UniProt Q8N5J4 1-248); conditions: protein: recombinant; tags: N-terminal GST; dsDNA, one strand shown
# T8 sequence: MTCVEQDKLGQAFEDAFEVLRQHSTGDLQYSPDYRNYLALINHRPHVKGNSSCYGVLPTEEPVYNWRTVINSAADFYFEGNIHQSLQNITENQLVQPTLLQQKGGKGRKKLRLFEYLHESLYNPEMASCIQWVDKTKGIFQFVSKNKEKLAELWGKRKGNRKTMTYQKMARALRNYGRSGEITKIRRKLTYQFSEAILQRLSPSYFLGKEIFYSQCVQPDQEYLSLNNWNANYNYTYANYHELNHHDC
# Method in brief: as §1
# [14] = molecular target: ELF4 (Homo sapiens, UniProt Q99607 1-663); conditions: protein: recombinant; tags: N-terminal GST; dsDNA, one strand shown
# Chain of ELF4 (Q99607 whole entry): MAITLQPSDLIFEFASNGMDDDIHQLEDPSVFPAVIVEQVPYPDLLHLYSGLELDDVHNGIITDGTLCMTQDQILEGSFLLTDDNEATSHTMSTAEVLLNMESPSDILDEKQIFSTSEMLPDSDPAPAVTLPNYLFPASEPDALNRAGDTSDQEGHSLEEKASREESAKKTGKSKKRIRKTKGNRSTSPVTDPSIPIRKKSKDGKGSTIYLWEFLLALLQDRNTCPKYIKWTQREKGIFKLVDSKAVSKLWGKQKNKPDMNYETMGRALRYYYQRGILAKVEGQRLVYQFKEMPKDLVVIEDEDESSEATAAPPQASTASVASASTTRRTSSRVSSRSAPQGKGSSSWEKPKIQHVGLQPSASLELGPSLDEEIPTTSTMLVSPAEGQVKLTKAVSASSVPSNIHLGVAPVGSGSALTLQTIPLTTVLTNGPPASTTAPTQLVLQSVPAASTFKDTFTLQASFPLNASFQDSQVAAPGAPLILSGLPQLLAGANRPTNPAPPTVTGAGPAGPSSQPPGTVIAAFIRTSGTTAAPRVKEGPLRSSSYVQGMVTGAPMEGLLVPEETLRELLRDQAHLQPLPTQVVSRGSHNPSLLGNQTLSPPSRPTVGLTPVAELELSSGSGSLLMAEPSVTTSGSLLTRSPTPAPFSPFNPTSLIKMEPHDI
# Method in brief: as §1
# [15] = molecular target: T9, ELK4 (Homo sapiens, UniProt P28324-2 1-405); conditions: protein: recombinant; tags: N-terminal GST; dsDNA, one strand shown
# T9 sequence: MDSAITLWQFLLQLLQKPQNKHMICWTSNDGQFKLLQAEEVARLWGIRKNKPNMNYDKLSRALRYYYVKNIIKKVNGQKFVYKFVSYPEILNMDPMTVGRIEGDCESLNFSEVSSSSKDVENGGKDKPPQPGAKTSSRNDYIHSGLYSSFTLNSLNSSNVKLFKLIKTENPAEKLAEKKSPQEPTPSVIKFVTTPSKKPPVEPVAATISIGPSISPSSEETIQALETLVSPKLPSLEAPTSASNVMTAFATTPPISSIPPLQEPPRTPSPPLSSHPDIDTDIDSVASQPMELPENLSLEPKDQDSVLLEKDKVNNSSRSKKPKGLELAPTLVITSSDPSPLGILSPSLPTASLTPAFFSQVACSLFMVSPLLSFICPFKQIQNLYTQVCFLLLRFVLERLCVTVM
# Method in brief: as §1
# [16] = molecular target: T10, ETV2 (Homo sapiens, UniProt O00321 1-342); conditions: protein: recombinant; tags: N-terminal GST; dsDNA, one strand shown
# T10 sequence: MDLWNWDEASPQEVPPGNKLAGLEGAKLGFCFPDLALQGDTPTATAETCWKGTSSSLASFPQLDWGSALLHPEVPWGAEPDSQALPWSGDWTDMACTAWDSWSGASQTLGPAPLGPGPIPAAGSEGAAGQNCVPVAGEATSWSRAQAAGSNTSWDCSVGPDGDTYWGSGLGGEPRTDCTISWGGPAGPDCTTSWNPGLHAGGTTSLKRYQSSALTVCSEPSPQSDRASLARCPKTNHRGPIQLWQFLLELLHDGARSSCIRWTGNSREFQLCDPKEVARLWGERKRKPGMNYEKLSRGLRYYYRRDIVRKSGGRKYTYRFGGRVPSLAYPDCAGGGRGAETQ
# Method in brief: as §1
# [17] = molecular target: T11, ELF3 (Homo sapiens, UniProt P78545 1-371); conditions: protein: recombinant; tags: N-terminal GST; dsDNA, one strand shown
# T11 sequence: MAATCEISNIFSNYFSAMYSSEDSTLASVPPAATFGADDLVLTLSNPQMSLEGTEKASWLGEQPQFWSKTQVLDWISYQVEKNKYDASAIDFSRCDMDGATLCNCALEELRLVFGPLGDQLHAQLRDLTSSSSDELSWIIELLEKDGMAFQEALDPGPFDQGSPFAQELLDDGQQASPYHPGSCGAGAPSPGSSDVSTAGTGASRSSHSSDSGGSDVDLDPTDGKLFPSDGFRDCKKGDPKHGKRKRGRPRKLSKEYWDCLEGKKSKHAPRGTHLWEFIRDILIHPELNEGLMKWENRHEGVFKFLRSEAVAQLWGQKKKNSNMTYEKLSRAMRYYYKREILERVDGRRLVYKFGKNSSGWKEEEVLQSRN
# Method in brief: as §1
# [18] = molecular target: CRX (Homo sapiens, UniProt O43186 1-299); conditions: protein: recombinant; tags: N-terminal GST; dsDNA, one strand shown
# Chain of CRX (O43186 whole entry): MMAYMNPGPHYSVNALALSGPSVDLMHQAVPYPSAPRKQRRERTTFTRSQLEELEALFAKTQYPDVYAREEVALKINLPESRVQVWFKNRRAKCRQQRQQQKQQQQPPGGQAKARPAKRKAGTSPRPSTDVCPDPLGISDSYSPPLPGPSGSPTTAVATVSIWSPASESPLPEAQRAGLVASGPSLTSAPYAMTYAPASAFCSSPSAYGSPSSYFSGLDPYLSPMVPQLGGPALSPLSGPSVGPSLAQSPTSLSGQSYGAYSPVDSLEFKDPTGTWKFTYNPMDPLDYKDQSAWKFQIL
# Method in brief: as §1
# [19] = molecular target: ETV1 (Homo sapiens, UniProt P50549 1-477); conditions: protein: recombinant; tags: N-terminal GST; dsDNA, one strand shown
# Chain of ETV1 (P50549 whole entry): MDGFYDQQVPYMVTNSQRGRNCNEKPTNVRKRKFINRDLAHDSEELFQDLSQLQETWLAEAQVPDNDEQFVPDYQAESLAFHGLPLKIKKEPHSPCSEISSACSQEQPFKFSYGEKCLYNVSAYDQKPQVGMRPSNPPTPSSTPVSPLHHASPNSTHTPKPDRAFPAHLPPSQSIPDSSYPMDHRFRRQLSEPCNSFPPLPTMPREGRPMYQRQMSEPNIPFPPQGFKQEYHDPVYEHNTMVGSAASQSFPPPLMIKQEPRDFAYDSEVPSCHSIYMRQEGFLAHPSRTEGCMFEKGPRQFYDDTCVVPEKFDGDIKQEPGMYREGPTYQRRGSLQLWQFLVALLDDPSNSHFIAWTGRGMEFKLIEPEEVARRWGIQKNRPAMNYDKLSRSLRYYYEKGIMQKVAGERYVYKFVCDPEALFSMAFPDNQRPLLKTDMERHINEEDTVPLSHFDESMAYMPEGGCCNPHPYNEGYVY
# Method in brief: as §1
sequence,measurement,setting,value
AATGGT,binding signal,[1],"1.52 fold enrichment (6-mer frequency, TF over GST control)"
same,binding signal,[2],"1.38 fold enrichment (6-mer frequency, TF over GST control)"
same,binding signal,[3],"1.36 fold enrichment (6-mer frequency, TF over GST control)"
same,binding signal,[4],"1.42 fold enrichment (6-mer frequency, TF over GST control)"
same,binding signal,[5],"1.42 fold enrichment (6-mer frequency, TF over GST control)"
same,binding signal,[6],"1.4 fold enrichment (6-mer frequency, TF over GST control)"
same,binding signal,[7],"1.43 fold enrichment (6-mer frequency, TF over GST control)"
same,binding signal,[8],"1.52 fold enrichment (6-mer frequency, TF over GST control)"
same,binding signal,[9],"1.41 fold enrichment (6-mer frequency, TF over GST control)"
same,binding signal,[10],"1.27 fold enrichment (6-mer frequency, TF over GST control)"
same,binding signal,[11],"1.46 fold enrichment (6-mer frequency, TF over GST control)"
same,binding signal,[12],"1.05 fold enrichment (6-mer frequency, TF over GST control)"
same,binding signal,[13],"1.35 fold enrichment (6-mer frequency, TF over GST control)"
same,binding signal,[14],"1.43 fold enrichment (6-mer frequency, TF over GST control)"
same,binding signal,[15],"1.38 fold enrichment (6-mer frequency, TF over GST control)"
same,binding signal,[16],"1.32 fold enrichment (6-mer frequency, TF over GST control)"
same,binding signal,[17],"1.25 fold enrichment (6-mer frequency, TF over GST control)"
same,binding signal,[18],"1.1 fold enrichment (6-mer frequency, TF over GST control)"
same,binding signal,[19],"1.43 fold enrichment (6-mer frequency, TF over GST control)"
